Data taken from the supplement of paper PMC9794691.

System: PC9
Assay: area under confluence curve of compound monotherapy; compare to DMSO control AUC of the same experiment (AUC (confluence x time, arbitrary))
Conditions: 5 nM; DMSO control AUC in same experiment: 29563
Description: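 compare to DMSO control AUC of the same experiment; Monotherapy arm of the osimertinib DTP screen: EGFR-mutant NSCLC cells were treated with the test compound alone at a fixed dose (highest dose with <50% inhibition of parental cells, or 1 uM), then switched to drug-free medium at the DTP stage. IncuCyte confluence was tracked and AUC computed in Prism. AUC scale depends on experiment duration, so each row carries the same-experiment DMSO control AUC (monotherapy activity = DMSO AUC minus monotherapy AUC). The monotherapy value is shared between screen formats.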

SMILES	area under confluence curve
NC(=O)Nc1cc(-c2cccc(F)c2)sc1C(=O)N[C@H]1CCCNC1	26800

Same assay, conditions: 100 nM; DMSO control AUC in same experiment: 20347

SMILES	area under confluence curve
Cc1nc(Nc2n[nH]c3c2CN(C(=O)N[C@H](CN(C)C)c2ccccc2)C3(C)C)c2sccc2n1	22800

Same assay, conditions: 300 nM; DMSO control AUC in same experiment: 49143

SMILES	area under confluence curve
Oc1nc(-c2ccc(C(F)(F)F)cc2)nc2c1CSCC2	49300

Same assay, conditions: 300 nM; DMSO control AUC in same experiment: 49189

SMILES	area under confluence curve
Cn1cnc2c(F)c(Nc3ccc(Br)cc3Cl)c(C(=O)NOCCO)cc21 [Selumetinib]	49700

Same assay, conditions: 1000 nM; DMSO control AUC in same experiment: 18733

SMILES	area under confluence curve
O=C(N[C@@H](C1CC1)C(F)(F)F)c1cc(-c2cnn3cc(-c4ccc(F)cc4)cnc23)cs1	18000

Same assay, conditions: 1000 nM; DMSO control AUC in same experiment: 28684

SMILES	area under confluence curve
CCn1nc(C2CCN(C(=O)CCO)CC2)nc1-c1cnc(N)c(-c2nnc(C(C)(C)C)o2)n1	28000

Same assay, conditions: 1000 nM; DMSO control AUC in same experiment: 30580

SMILES	area under confluence curve
CS(=O)(=O)N1CCN(Cc2cc3nc(-c4cccc5[nH]ncc45)nc(N4CCOCC4)c3s2)CC1	24700

Same assay, conditions: 1000 nM; DMSO control AUC in same experiment: 31219

SMILES	area under confluence curve
CN(C)C/C=C/C(=O)Nc1ccc(C(=O)Nc2cccc(Nc3ncc(Cl)c(-c4c[nH]c5ccccc45)n3)c2)cc1	31000

Same assay, conditions: 1000 nM; DMSO control AUC in same experiment: 43316

SMILES	area under confluence curve
CCn1nc(C2CCN(C(=O)CCO)CC2)nc1-c1cnc(N)c(-c2nnc(C(C)(C)C)o2)n1	43000

Same assay, conditions: 1000 nM; DMSO control AUC in same experiment: 72888

SMILES	area under confluence curve
CCn1cc(-c2cccc(C(F)(F)F)c2)c2sc(C(=N)NC3CCS(=O)(=O)CC3)cc2c1=O	73000
